# Laboratory results: PubChem BioAssay (NCATS)
# Values joined by “and” are separate entries in the source; they are usually repeats but may differ in a detail not shown here. Equal values may be shown once. Records with an inconclusive call do not appear. More than one record can exist for a structure, and the calls need not agree. A number with no mark means an inactive call. Active and inactive are the calls of the source. Calls come from the whole dose curve; as a rule, active = well fitted curve in the direction sought with a large enough effect; inconclusive = small, poorly fitted or top-dose-only effect, or another doubt; inactive = no such curve, though single readings can be large; an effect the other way counts as inactive or inconclusive.
# Columns and labels:
# [1] = Viability qHTS for spleen associated tyrosine kinase inhibitor (SYKi) naive MV4-11 cells (AID 1963823); note: nearly all actives have a fitted effect of over 40% in size; note: potency is the fitted concentration of half-maximal effect
# In short: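 SYK inhibitor-naive MV4-11 cells, 500 per well, exposed to compounds for 72 hr at 37 C, 5% CO2. Viability read as CellTiter-Glo luminescence after 10 min at room temperature.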
# [2] = Viability qHTS for spleen associated tyrosine kinase inhibitor (SYKi) drug resistant MV4-11 cells (AID 1963824); note: nearly all actives have a fitted effect of over 35% in size; note: potency is the fitted concentration of half-maximal effect
# In short: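 CellTiter-Glo luminescence, read 10 min after reagent addition, reports viability after a 72 hr compound exposure. Cells are an MV4-11 line made resistant to SYK inhibition, seeded at 500 per well onto compound-containing plates.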
# [3] = Quantitative highthroughput screen to assess conditional lethalithy of NOMO1 cells grown in RPMI1640 with untreated serum (RPMI+s) (AID 1963876);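 note: 100% = DMSO wells and 0% = empty wells without cells; nearly all actives have a fitted effect of over 35% in size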
# In short: (§1)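 Each medium arm—HPLM with 10% dialyzed FBS, or RPMI1640 with 5 mM glucose and 10% untreated or dialyzed FBS—was screened against an 11-point, 3-fold compound titration for 48 h at 37 °C, with CellTiter-Glo luminescence as endpoint.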
# [4] = Quantitative highthroughput screen to assess conditional lethalithy of NOMO1 cells grown in RPMI1640 with dialyzed fetal bovine serum (RPMI+ds) (AID 1963877);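 note: series mostly up to about 46 µM; 100% = DMSO control wells and 0% = empty wells; nearly all actives have a fitted effect of over 30% in size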
# In short: as §1
# [5] = Quantitative highthroughput screen to assess conditional lethalithy of NOMO1 cells grown in Human Plasma-Like Medium with dialyzed fetal bovine serum (HPLM+ds) (AID 1963878);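 note: 100% = DMSO wells and 0% = empty wells on each plate; nearly all actives have a fitted effect of over 35% in size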
# In short: as §1
# [6] = Quantitative highthroughput screen to assess conditional lethalithy of P12 Ichikawa cells grown in Human Plasma-Like Medium with dialyzed fetal bovine serum (HPLM+ds) (AID 1963879); settings: Potency: viability; note: series mostly up to about 46 µM; nearly all actives have a fitted effect of over 35% in size
# In short: as §1
# [7] = Quantitative highthroughput screen to assess conditional lethalithy of P12 Ichikawa cells grown in RPMI1640 with dialyzed fetal bovine serum (RPMI+ds) (AID 1963880); settings: Potency: P12-Ichikawa viability
# In short: as §1
# [8] = Quantitative highthroughput screen to assess conditional lethalithy of SEM cells grown in Human Plasma-Like Medium with dialyzed fetal bovine serum (HPLM+ds) (AID 1963882)
# In short: as §1
# [9] = Quantitative highthroughput screen to assess conditional lethalithy of SEM cells grown in RPMI1640 with unreated serum (RPMI+s) (AID 1963883)
# In short: as §1
# [10] = Cellular viability qHTS for adrenocortical cancer (ACC) cell line SW-13 (AID 1963989); settings: SW-13 ACC cells viability, CellTiter-Glo, 48 h; activity (max response): stronger effect = lower value;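 note: cells grown in serum-free medium with ITS supplement; % is set by controls: 0 for no effect and ±100 for the full control effect; nearly all actives have a fitted effect of over 65% in size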
# In short: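 48 h treatment, SW-13 in ITS/DMEM serum-free; doses up to 46 uM; readout CellTiter-Glo luminescence; curve fit four-parameter logistic.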
# [11] = Cellular viability qHTS for adrenocortical cancer (ACC) cell line NCI-H295R (AID 1963990);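 note: 0% = DMSO only wells and -100% = full killing with cytotoxic reference compound; nearly all actives have a fitted effect of over 60% in size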
# In short: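 Compound titrations (up to 46 uM final) are applied to NCI-H295R cultures for 48 h at 37C. Viable cell number is estimated by CellTiter-Glo signal, normalised to DMSO and doxorubicin controls.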
smiles,measurement,setting,value
CC1CCC2(O1)C(C)(C)CC(O[C@@H]1O[C@H](CO[C@@H]3OC[C@](O)(CO)[C@H]3O)[C@@H](O)[C@H](O)[C@H]1O)CC2(C)O (some centres undefined),Potency,[1],inactive
C=C1C[C@]23C[C@H]1CC[C@H]2[C@]1(C)CC[C@H](O)[C@@](C)(C(=O)O)[C@H]1[C@@H]3C(=O)O,Potency,[1],inactive
CC1(C)CC[C@]2(C(=O)O)CC[C@]3(C)C(=CCC4[C@@]5(C)C[C@H](O)[C@H](O[C@@H]6O[C@H](CO)[C@@H](O)[C@H](O)[C@H]6O)[C@@](C)(CO)C5[C@H](O)C[C@]43C)[C@@H]2C1 (some centres undefined),Potency,[1],inactive
same,Potency,[2],inactive
CC(=O)OCCC(C)CCC1C(C)(O)CCC2C(C)(C)CCCC21C (centres undefined),Potency,[1],inactive
CC1(C)C(=O)N2c3ccccc3[C@]3(CC(n4cnc5ccccc5c4=O)C(=O)O3)[C@H]2N1O (some centres undefined),Potency,[1],inactive
CCOc1cc(CC(=O)NC(CC(C)C)c2ccccc2N2CCCCC2)ccc1C(=O)O (centres undefined),Potency,[1],inactive
Cc1ccccc1Sc1ccc(/C=C2\SC(=S)NC2=O)cc1[N+](=O)[O-],Potency,[1],inactive
Cn1c(CNc2ccc(C(=N)N)cc2)nc2cc(C(=O)N(CCC(=O)O)c3ccccn3)ccc21,Potency,[1],4.61 µM (active)
same,viability (% of control),[1],81.5% [at 0.588 µM]
same,Potency,[2],4.11 µM (active)
same,"viability, % of control",[2],94.3% [at 0.588 µM]
same,Potency,[3],inactive
same,Potency,[4],inactive
same,Potency,[5],inactive
same,Potency,[6],inactive
same,Potency,[7],inactive
same,Potency,[8],inactive
same,Potency,[9],inactive
same,activity (max response),[10],9.7%
same,"activity change, negative = viability loss",[11],15.5% [at 0.587 µM]
C[C@@H]1C(=O)OC[C@H]2C(C(=O)O)=C[C@@H]3CC(C)(C)C[C@]312,Potency,[1],inactive
same,Potency,[2],inactive
COC(=O)C1=CO[C@@H](O[C@@H]2O[C@H](CO)[C@@H](O)[C@H](O)[C@H]2O)[C@H]2[C@@H]1[C@H](O)C[C@]2(C)O,Potency,[1],inactive
C=C1C(=O)OC2/C=C(\COC(C)=O)CC/C=C(\C=O)CC(OC(=O)CC(C)C)C12 (centres undefined),Potency,[1],1.26 µM (active)
same,Potency,[2],1.12 µM (active)
Cc1cc2c(F)c(Oc3ncnn4cc(OCC(C)OC(=O)C(C)N)c(C)c34)ccc2[nH]1 (centres undefined),Potency,[1],10.3 µM (active)
same,Potency,[2],8.2 µM (active)
COc1ccc2c(c1)C(C(=O)N(Cc1ccc(N(C)C)cc1)c1ccc(C(C)C)cc1)CCC2 (centres undefined),Potency,[1],16.4 µM (active)
same,Potency,[2],14.6 µM (active)
O=C1NC(=O)[C@@H](c2cn3c4c(cccc24)CCC3)[C@@H]1c1c[nH]c2ccccc12,Potency,[1],1.18 µM (active)
same,Potency,[2],1.32 µM (active)
CC1(C)CCCC2(C)C=C(C(=O)O)C(O)CC12 (centres undefined),Potency,[1],inactive
same,Potency,[2],inactive
Cc1ncc(NC(=O)c2ccc(CN3CCN(C)CC3)c(C(F)(F)F)c2)cc1Nc1nccc(-c2cccnc2)n1,Potency,[1],920 nM (active) and 1.66 µM (active)
same,Potency,[2],2.06 µM (active) and 3.32 µM (active)
Nc1ncnc2c1c(-c1ccc(Oc3ccccc3)cc1)nn2[C@@H]1CCCNC1,Potency,[1],0.206 µM (active)
same,Potency,[2],0.259 µM (active)
CC1CCC(C(=O)N(c2cc(C#CC(C)(C)C)sc2C(=O)O)C2CCC(O)CC2)CC1 (centres undefined),Potency,[1],16.4 µM (active)
same,Potency,[2],11.8 µM (active) and 14.6 µM (active)
CCC(C)/C=C(C)/C=C/C1=CC2=C(Cl)C(=O)C(C)(OC(C)=O)C(=O)C2=CN1C(CCCN=C(N)N)C(=O)O (centres undefined),Potency,[1],inactive
same,Potency,[2],inactive
C=C(C(=O)O)C1CCC(C)C2CCC(=O)OC2(C)C1 (centres undefined),Potency,[1],inactive
same,Potency,[2],20.6 µM (active)
CNc1nc(-c2ccc3c(N)n[nH]c3c2)cc(N2CC(C(=O)NC3CCCCC3)CCC2C)n1 (centres undefined),Potency,[1],2.31 µM (active)
same,Potency,[2],4.61 µM (active)
NCc1ccc(Nc2ncc(F)c(Nc3ccccc3)n2)cc1,Potency,[1],0.651 µM (active)
same,Potency,[2],1.46 µM (active)
C/C1=C\CC[C@H](C)CCO[C@@H]2O[C@H](CO[C@@H]3OC[C@](O)(COC1=O)[C@H]3O)[C@@H](O)[C@H](O)[C@H]2O,Potency,[1],inactive
same,Potency,[2],inactive
O=C(NCCN1CCC(n2c(=O)[nH]c3ccccc32)CC1)c1cc2cc(F)ccc2[nH]1,Potency,[1],18.4 µM (active)
same,Potency,[2],18.4 µM (active)
CN(CC1COCCO1)S(=O)(=O)Nc1ccc2ccc3ncc(-c4cnn(C)c4)cc3c(=O)c2c1 (centres undefined),Potency,[1],0.164 µM (active)
same,Potency,[2],0.651 µM (active)
N#CC1C(=O)N=C(c2cc(Cl)ccc2O)C=C1c1cc(OCc2ccccc2)cc(OCc2ccccc2)c1 (centres undefined),Potency,[1],inactive
same,Potency,[2],inactive
C=C1CC2OC(=O)C(=C)C2C(OC(=O)/C(C)=C\C)CC2(C)OC1=CC2=O (centres undefined),Potency,[1],0.453 µM (active)
same,Potency,[2],0.453 µM (active)
CCC/C=C/c1cc2c(C=O)c(O)c(CC=C(C)C)cc2o1,Potency,[1],14.6 µM (active)
same,Potency,[2],16.4 µM (active)
COc1cc(/C=C/C(=O)OC(C)(C)C(OC2OC(CO)C(O)C(O)C2O)C(=O)OCc2ccc(OC3OC(CO)C(O)C(O)C3O)cc2)ccc1O (centres undefined),Potency,[1],inactive
same,Potency,[2],inactive
CCCCc1nc(C)c(CC(=S)N(C)C)c(=O)n1Cc1ccc(-c2ccccc2-c2nn[nH]n2)cc1,Potency,[1],inactive
same,Potency,[2],inactive
